According to PubChem BioAssay (NCI):
This is part of a sample that, as a whole, favours compounds with a hit. Of some 83,000 tested, about 20% had one in any assay.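 How to read the values: 0–100, growth inhibition (40 = 60% inhibited); 0, no net growth; -100 to 0, cell death (-40 = 40% of starting cells died; -100 = all dead).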 Active and inactive are the calls of the source. Rule for the calls: active = growth percent below 10; inactive = the rest.

Tests used:
Assay in all cases: NCI-60 one-dose screen, 48 h (100 = growth as untreated, 0 = no growth, -100 = all killed)
[1] = tested on: HCT-15 colon; settings: 10 µM unless noted
[2] = tested on: HT29 colon; settings: 10 µM unless noted
[3] = tested on: SNB-75 CNS; settings: 10 µM unless noted
[4] = tested on: SNB-19 CNS; settings: 10 µM unless noted
[5] = tested on: U251 CNS; settings: 10 µM unless noted
[6] = tested on: PC-3 prostate; settings: 10 µM unless noted
[7] = tested on: SK-MEL-5 melanoma; settings: 10 µM unless noted
[8] = tested on: UACC-62 melanoma; settings: 10 µM unless noted
[9] = tested on: SK-MEL-2 melanoma; settings: 10 µM unless noted
[10] = tested on: EKVX NSCLC; settings: 10 µM unless noted
[11] = tested on: SN12C renal; settings: 10 µM unless noted
[12] = tested on: UO-31 renal; settings: 10 µM unless noted
[13] = tested on: TK-10 renal; settings: 10 µM unless noted
[14] = tested on: ACHN renal; settings: 10 µM unless noted
[15] = tested on: CAKI-1 renal; settings: 10 µM unless noted
[16] = tested on: A498 renal; settings: 10 µM unless noted
[17] = tested on: CCRF-CEM leukemia; settings: 10 µM unless noted
[18] = tested on: MOLT-4 leukemia; settings: 10 µM unless noted
[19] = tested on: LOX IMVI melanoma; settings: 10 µM
[20] = tested on: SK-MEL-28 melanoma; settings: 10 µM unless noted

Measured: growth

COc1cc(-c2ccc(/C=N/NC(=O)c3[nH]c4ccc(Br)cc4c3-c3ccccc3)s2)cc(OC)c1OC
inactive: [1] 66% | [2] 93.6% | [3] 66.4% | [4] 63.9% | [5] 63.4% | [6] 76.5% | [7] 89.8% | [8] 84.5% | [9] 104% | [10] 73.7% | [11] 92.6% | [12] 96.9% | [13] 106% | [14] 75.6% | [15] 71.6% | [16] 130% | [17] 73.2% | [18] 79.1%

O=C(CN1C(=O)/C(=C/c2ccccc2Cl)SC1=S)N1CCOCC1
inactive: [1] 45% | [2] 96.4% | [3] 109% | [4] 92.4% | [5] 93.4% | [6] 102% | [7] 98.9% | [19] 48.2% | [9] 103% | [10] 99.8% | [11] 78.5% | [12] 66.5% | [13] 112% | [14] 61.2% | [15] 90.9% | [16] 119% | [17] 61.8% | [18] 85.9%

O=C1NC(=O)c2c1c1c3cc(Br)ccc3[nH]c1c1oc3ccc(F)cc3c21
inactive: [1] 21.5% | [2] 36.4% | [10] 20.7% | [12] 10.8% | [13] 66.7%
active: [3] -11.6% | [4] -16.9% | [5] -55.5% | [6] -66% | [7] 2.9% | [8] 0.264% | [9] -58.3% | [11] -39.1% | [14] -72.5% | [15] -64.8% | [16] -83.1% | [17] 2.94% | [18] -5.4%

Cc1nc(Nc2ccccn2)sc1C(=O)CC(SCC(=O)Nc1ccc(Cl)cc1)c1ccccc1F (stereo not drawn)
inactive: [3] 16.5% | [4] 11% | [6] 43.2% | [20] 24.1% | [10] 36.5% | [12] 30.3% | [14] 24.6% | [15] 15.3% | [16] 45.3% | [17] 12.4% | [18] 23.7%
active: [1] 2.33% | [2] -28.4% | [5] -21.1% | [7] 4.3% | [19] -22.5% | [9] -27.1% | [11] -15.1% | [13] 6.79%

NS(=O)(=O)c1ccc(-n2cc(-c3cccc(NC(=O)c4cc(C(F)(F)F)cc(C(F)(F)F)c4)c3)nn2)cc1
inactive: [1] 85.7% | [2] 46.6% | [3] 37.5% | [4] 25% | [5] 11.7% | [6] 52% | [7] 90.5% | [8] 73.8% | [9] 81.8% | [10] 63.8% | [11] 74.7% | [12] 102% | [13] 72.9% | [14] 66.1% | [15] 75.3% | [16] 152% | [17] 75.4% | [18] 75.1%

CCCCNC(=S)Nc1ccc(OCc2nc3ccccc3[nH]2)cc1
inactive: [1] 47.9% | [2] 50.3% | [3] 56% | [4] 70% | [5] 57.4% | [6] 58.2% | [7] 78% | [8] 38.2% | [9] 69.1% | [10] 62.3% | [11] 64.5% | [12] 41.1% | [13] 98.8% | [14] 45.5% | [15] 40% | [16] 96.5% | [17] 34.2% | [18] 35.2%

CCN1C(=O)/C(=N\N=C(/C)c2ccc3c(c2)Nc2ccccc2S3)c2cc(Cl)ccc21
active: [7] 7.2%
inactive: [1] 46.7% | [2] 71.6% | [3] 76% | [4] 64.4% | [5] 73.7% | [6] 40.5% | [8] 32.7% | [9] 70.8% | [10] 40.1% | [11] 58.9% | [12] 56.6% | [13] 72.1% | [14] 24.6% | [15] 48.1% | [16] 60.1% | [17] 50.8% | [18] 37.4%

CC(=O)Nc1ccc(C(=O)NC(=S)Nc2ccc(S(N)(=O)=O)cc2)cc1
inactive: [1] 106% | [2] 92.6% | [3] 78.1% | [4] 98.4% | [5] 94.2% | [6] 97.9% | [7] 88.3% | [8] 86.9% | [20] 97% | [9] 97.1% | [10] 90.1% | [11] 91.7% | [12] 80.7% | [13] 89.1% | [14] 102% | [15] 87.9% | [16] 104% | [18] 111%

CC1[C@H]2[C@H](C[C@H]3[C@@H]4CC=C5c6sc(Nc7ccccc7F)nc6CC[C@]5(C)[C@H]4CC[C@@]32C)O[C@]12CC[C@@H](C)CO2 (stereo partly drawn)
active: [1] -80% | [2] -79.3% | [3] -55.6% | [4] -37.5% | [5] -88.2% | [6] -47.2% | [7] -58.1% | [19] -90.4% | [20] -97.1% | [9] -83% | [10] -52.5% | [11] -69.4% | [12] -93.1% | [13] -60.2% | [14] -75.4% | [15] -82.2% | [17] -21.5% | [18] -16.2%
inactive: [16] 17.5%

COc1ccc(NC(=O)Cn2c(/C=C/c3cccc([N+](=O)[O-])c3)nc3ccccc3c2=O)cc1
active: [3] 1.99%
inactive: [1] 78.2% | [2] 88% | [4] 72.9% | [5] 36.1% | [6] 94% | [8] 51.5% | [19] 50.8% | [20] 93.7% | [9] 106% | [10] 87.8% | [11] 76.1% | [12] 22.9% | [13] 72.7% | [14] 20.3% | [15] 49.9% | [16] 92.8% | [17] 92.3%

O=C(Nc1ccc(C(F)(F)F)cc1)Nc1ccc2oc(=O)ccc2c1
inactive: [1] 10.1% | [3] 44.1% | [4] 29.5% | [6] 13.6% | [8] 28% | [20] 37.6% | [9] 30% | [10] 12.2% | [13] 36.1% | [15] 22.9% | [16] 27.4% | [17] 16.1%
active: [2] 9.84% | [5] -0.283% | [19] -83.8% | [11] 7.6% | [12] -10.3% | [14] 6.95%

COc1ccc(C(=O)/C=C/c2cccnc2)cc1S(N)(=O)=O
inactive: [2] 24% | [3] 64.2% | [4] 45.4% | [5] 11.2% | [6] 78.4% | [8] 74.8% | [20] 65.7% | [9] 104% | [10] 63.3% | [11] 37.7% | [12] 28% | [13] 66.8% | [14] 50.7% | [15] 52.6% | [16] 103%
active: [1] 4.61% | [19] -15.3% | [17] 5.54%

O=C1Nc2ccc([N+](=O)[O-])cc2C1=Nc1ccccc1
inactive: [1] 92.5% | [2] 122% | [3] 101% | [4] 96.6% | [5] 106% | [6] 94.4% | [8] 59.7% | [19] 97.2% | [20] 108% | [9] 104% | [10] 95.9% | [11] 89.3% | [12] 69.4% | [13] 111% | [14] 78.2% | [15] 77.2% | [16] 116% | [17] 103%

O=C(NNc1nc2cc(F)ccc2n2c(CN3CC4CNCC4C3)ccc12)c1ccncn1 (stereo not drawn)
active: [5] 9.87% | [8] -13.4% | [19] 6.59% | [11] 7.46% | [14] 8.07%
inactive: [1] 28.9% | [2] 31.7% | [3] 49% | [4] 22.2% | [6] 32.6% | [20] 23.2% | [9] 42.7% | [10] 12.7% | [12] 15.6% | [13] 29.9% | [15] 12.1% | [16] 59% | [17] 12.7%

COc1ccc(C(=O)/C=C/c2ccc(Cl)c(Cl)c2)cc1S(N)(=O)=O
inactive: [6] 10.1% | [9] 66.9% | [10] 24.1% | [16] 109% | [17] 12.4%
active: [1] -37.9% | [2] -50.3% | [3] 6.46% | [4] 5.07% | [5] -95.8% | [8] -4.38% | [19] -69% | [20] -33.7% | [11] -2.78% | [12] -80.5% | [13] 5.47% | [14] -69.7% | [15] -7.4%

Cn1nc(C(F)(F)F)cc1-c1cc(Cl)c(COc2ccc(Cl)cc2)c(-c2ccc(Cl)c(C(F)(F)F)c2)c1O
active: [1] -39.5% | [2] 6.65% | [3] -22.5% | [4] -11.5% | [5] -24.8% | [6] -12.3% | [7] -74.4% | [20] -48.8% | [9] -81.6% | [10] -2.8% | [11] -51.4% | [12] -48.4% | [13] 3.16% | [14] -5.03% | [15] -15.9% | [16] -11.9% | [17] -34.3% | [18] -23.1%

NS(=O)(=O)c1ccc(-n2cc(-c3cccc(NC(=O)c4ccc(Cl)c(C(F)(F)F)c4)c3)nn2)cc1
active: [2] 9.41% | [3] 5.75% | [5] -54.8% | [19] -33.3% | [20] -14.5%
inactive: [1] 41.6% | [4] 32.3% | [6] 17.7% | [8] 35% | [9] 78.3% | [10] 46.5% | [11] 34.3% | [12] 51% | [13] 48.7% | [14] 23.2% | [15] 33.2% | [16] 91.1% | [17] 28.3%
